Measured values as given in PubChem BioAssay (EPA / NIEHS).
Inconclusive results are not listed. The source made the active and inactive calls. Rule for the calls: active = hit-call score of the fitted dose curve at least 0.9, where 1 is the maximum; inconclusive = response in the unintended direction; inactive = score below 0.9.

The compounds below were run against Peroxisome proliferator-activated receptor gamma (Homo sapiens) (UniProt P37231) (assay: ATG_PPARg_TRANS: Attagene TRANS-FACTORIAL HepG2 Assay for human Peroxisome Proliferator-activated Receptor-gamma (PPARg) (AID 2283007)).
Sequence of Peroxisome proliferator-activated receptor gamma (Homo sapiens) (P37231 whole entry, looked up, the tested form may be a part): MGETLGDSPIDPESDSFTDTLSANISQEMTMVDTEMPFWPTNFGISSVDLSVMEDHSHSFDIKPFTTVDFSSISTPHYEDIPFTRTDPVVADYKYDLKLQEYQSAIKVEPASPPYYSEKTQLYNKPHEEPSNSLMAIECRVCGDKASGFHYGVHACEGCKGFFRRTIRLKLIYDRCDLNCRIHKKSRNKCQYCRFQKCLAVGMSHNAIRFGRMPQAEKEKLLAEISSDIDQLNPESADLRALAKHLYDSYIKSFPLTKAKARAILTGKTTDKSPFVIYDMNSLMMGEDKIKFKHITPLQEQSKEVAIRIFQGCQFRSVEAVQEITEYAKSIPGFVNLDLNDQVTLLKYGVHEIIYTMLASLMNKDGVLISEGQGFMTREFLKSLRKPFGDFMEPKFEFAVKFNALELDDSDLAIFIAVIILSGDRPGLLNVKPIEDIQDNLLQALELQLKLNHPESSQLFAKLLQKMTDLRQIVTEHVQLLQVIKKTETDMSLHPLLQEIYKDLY
In short: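 Gain-of-signal endpoint relative to DMSO, derived from reporter mRNA levels quantified by RT-PCR and capillary electrophoresis. Cells were HepG2 transiently expressing a chimeric NR-Gal4 construct with GAL4-UAS reporters, exposed to chemicals for 24 h.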

| Structure (SMILES) | outcome | AC50 |
| --- | --- | --- |
| CC(C)CCOC(=O)CC(C)C | inactive | – |
| CCCCCCCCCCCCN1CCOCC1 | inactive | – |
| CCCc1ccc(N)cc1 | inactive | – |
| Cc1ccccc1S | – | 41.6 µM (active) |
| CC(C)OB(OC(C)C)OC(C)C | inactive | – |
| CC(O)CN (stereo unspecified) | inactive | – |
| COC(=O)c1cccc(C(=O)OC)c1 | inactive | – |
| CCCCC(CC)COCCO (stereo unspecified) | inactive | – |
| c1ccc2scnc2c1 | inactive | – |
| CC1=CCC(=C(C)C)CC1 | inactive | – |
| Nc1ccn([C@H]2CC[C@@H](CO)O2)c(=O)n1 | inactive | – |
| O=C(O)c1cc2ccccc2cc1O | – | 36.1 µM (active) |
| CCCCN(CCCC)CCCCCCN(CCCC)CCCC | inactive | – |
| CC1=CC(O)CC(C)(C)C1 (stereo unspecified) | inactive | – |
| CCC=C(C)C=O | inactive | – |
| N#CCCNCCC#N | inactive | – |
| CC/C=C\CCCCO | inactive | – |
| C=CC(C)(CCC=C(C)C)OC(=O)CC (stereo unspecified) | inactive | – |
| CCCCCCC(O)CCOC(C)=O (stereo unspecified) | inactive | – |
| C=COCC1CCC(COC=C)CC1 (stereo unspecified) | inactive | – |
| CCC(CC)CO | inactive | – |
| CCC(C)COC(=O)CC(C)C (stereo unspecified) | inactive | – |
| CC(=O)CCC(=O)O | inactive | – |

Each compound was assayed against Nuclear receptor subfamily 1 group I member 2 (Homo sapiens) (UniProt O75469) (assay: ATG_PXR_TRANS: Attagene TRANS-FACTORIAL HepG2 Assay for human Pregnane X Receptor (PXR) (AID 2283008)).
Sequence of Nuclear receptor subfamily 1 group I member 2 (Homo sapiens) (O75469 whole entry, looked up, the tested form may be a part): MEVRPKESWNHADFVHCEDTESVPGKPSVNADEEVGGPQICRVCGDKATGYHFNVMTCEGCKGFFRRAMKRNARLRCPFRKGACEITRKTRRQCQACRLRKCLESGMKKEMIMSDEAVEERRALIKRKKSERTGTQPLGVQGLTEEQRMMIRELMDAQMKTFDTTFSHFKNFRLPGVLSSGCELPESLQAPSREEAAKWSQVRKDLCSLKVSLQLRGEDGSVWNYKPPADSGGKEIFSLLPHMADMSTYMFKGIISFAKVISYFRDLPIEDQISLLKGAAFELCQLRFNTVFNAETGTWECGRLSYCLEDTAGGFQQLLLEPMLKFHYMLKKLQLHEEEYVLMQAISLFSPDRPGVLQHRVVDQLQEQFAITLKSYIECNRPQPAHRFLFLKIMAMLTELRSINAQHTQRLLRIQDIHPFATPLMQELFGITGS
In short: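 Transient HepG2 transfectants carrying multiplexed reporter transcription units; PXR activity read through a Gal4 chimera. 24 h exposure. RT-PCR/CE fluorescence; upward curve fit referenced to DMSO.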

| Structure (SMILES) | outcome | AC50 |
| --- | --- | --- |
| CC(C)CCOC(=O)CC(C)C | inactive | – |
| CCCCCCCCCCCCN1CCOCC1 | inactive | – |
| CC(C)OB(OC(C)C)OC(C)C | inactive | – |
| CC(O)CN (stereo unspecified) | inactive | – |
| COC(=O)c1cccc(C(=O)OC)c1 | inactive | – |
| CCCC1CCOC(C)S1 (stereo unspecified) | inactive | – |
| CCCCC(CC)COCCO (stereo unspecified) | inactive | – |
| c1ccc2scnc2c1 | inactive | – |
| Nc1ccn([C@H]2CC[C@@H](CO)O2)c(=O)n1 | inactive | – |
| C=CCOCC(O)CO (stereo unspecified) | inactive | – |
| CC1=CC(O)CC(C)(C)C1 (stereo unspecified) | inactive | – |
| CCC=C(C)C=O | inactive | – |
| N#CCCNCCC#N | inactive | – |
| CC/C=C\CCCCO | inactive | – |
| CCCCCCC(O)CCOC(C)=O (stereo unspecified) | – | 15.2 µM (active) |
| CC(C)N(c1ccccc1)C(C)C | inactive | – |
| C=COCC1CCC(COC=C)CC1 (stereo unspecified) | inactive | – |
| Cc1ccncc1 | inactive | – |
| CCC(CC)CO | inactive | – |
| CCC(C)COC(=O)CC(C)C (stereo unspecified) | inactive | – |
| Cc1ccc(C(C)(C)O)cc1 | inactive | – |
| CC(=O)CCC(=O)O | inactive | – |

The compounds below were run against human Retinoic Acid Receptor gamma (RARg), RARG (gene 5916) (UniProt P13631) (assay: ATG_RARg_TRANS: Attagene TRANS-FACTORIAL HepG2 Assay for human Retinoic Acid Receptor gamma (RARg) (AID 2283009)).
Sequence of human Retinoic Acid Receptor gamma (RARg), RARG (gene 5916) (P13631 whole entry, looked up, the tested form may be a part): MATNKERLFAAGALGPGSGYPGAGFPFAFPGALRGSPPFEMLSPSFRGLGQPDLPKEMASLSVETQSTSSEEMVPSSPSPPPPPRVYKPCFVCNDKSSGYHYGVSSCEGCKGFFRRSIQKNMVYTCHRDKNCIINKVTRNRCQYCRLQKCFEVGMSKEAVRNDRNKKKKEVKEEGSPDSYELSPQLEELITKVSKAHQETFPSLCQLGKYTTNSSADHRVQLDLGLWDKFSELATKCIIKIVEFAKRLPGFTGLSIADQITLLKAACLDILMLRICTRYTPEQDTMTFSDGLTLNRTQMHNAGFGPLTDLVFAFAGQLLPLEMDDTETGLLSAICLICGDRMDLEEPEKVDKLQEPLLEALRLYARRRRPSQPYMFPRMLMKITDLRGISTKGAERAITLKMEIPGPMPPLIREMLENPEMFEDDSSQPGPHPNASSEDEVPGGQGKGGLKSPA
In short: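 Readout: reporter transcript levels via RT-PCR, 6-FAM primer-extension labelling, HpaI digestion and capillary electrophoresis. Cells: HepG2 carrying transfected RARg-GAL4 chimera plus UAS reporter set. Dosing 24 h; DMSO negative control.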

| Structure (SMILES) | outcome |
| --- | --- |
| CC(O)CN (stereo unspecified) | inactive |
| COC(=O)c1cccc(C(=O)OC)c1 | inactive |
| CCOC(=O)CC1(C)OCC(C)O1 (stereo unspecified) | inactive |

Each compound was assayed against human RAR-related Orphan Receptor beta (RORb), RORB (gene 6096) (UniProt Q92753) (assay: ATG_RORb_TRANS: Attagene TRANS-FACTORIAL HepG2 Assay for human RAR-related Orphan Receptor beta (RORb) (AID 2283010)).
Sequence of human RAR-related Orphan Receptor beta (RORb), RORB (gene 6096) (Q92753 whole entry, looked up, the tested form may be a part): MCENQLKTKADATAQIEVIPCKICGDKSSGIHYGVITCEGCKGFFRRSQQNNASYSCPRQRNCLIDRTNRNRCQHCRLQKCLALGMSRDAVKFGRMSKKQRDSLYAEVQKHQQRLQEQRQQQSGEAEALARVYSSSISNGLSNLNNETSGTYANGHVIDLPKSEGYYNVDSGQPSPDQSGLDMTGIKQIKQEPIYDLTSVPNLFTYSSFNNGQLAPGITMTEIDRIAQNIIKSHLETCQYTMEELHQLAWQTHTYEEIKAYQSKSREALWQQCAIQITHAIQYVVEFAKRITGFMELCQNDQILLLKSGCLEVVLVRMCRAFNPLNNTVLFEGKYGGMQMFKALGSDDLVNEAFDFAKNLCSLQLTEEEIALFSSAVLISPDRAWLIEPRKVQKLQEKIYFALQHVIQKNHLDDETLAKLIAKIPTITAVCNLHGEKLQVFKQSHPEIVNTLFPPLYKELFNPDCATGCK
In short: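 HepG2, transient MRTU transfection (GAL4-UAS reporters, exogenous NR-Gal4 chimeras); 24 h compound exposure; total RNA → RT-PCR → 6-FAM primer extension → HpaI digest → CE fluorescence. Positive direction vs DMSO baseline.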

| Structure (SMILES) | outcome |
| --- | --- |
| CC(C)CCOC(=O)CC(C)C | inactive |
| CC(C)OB(OC(C)C)OC(C)C | inactive |
| CC(O)CN (stereo unspecified) | inactive |
| CN(C)C | inactive |
| COC(=O)c1cccc(C(=O)OC)c1 | inactive |
| CCCCC(CC)COCCO (stereo unspecified) | inactive |
| O=C(O)c1cc2ccccc2cc1O | inactive |
| CCCCN(CCCC)CCCCCCN(CCCC)CCCC | inactive |
| C=CCOCC(O)CO (stereo unspecified) | inactive |
| CCC=C(C)C=O | inactive |
| N#CCCNCCC#N | inactive |
| CC/C=C\CCCCO | inactive |
| CCCC[N+](C)(CCCC)CCCC | inactive |
| NC(N)=S | inactive |
| CC1=CCC(C(C)(C)O)CC1 (stereo unspecified) | inactive |
| C=COCC1CCC(COC=C)CC1 (stereo unspecified) | inactive |
| CCC(C)COC(=O)CC(C)C (stereo unspecified) | inactive |
| Cc1ccc(C(C)(C)O)cc1 | inactive |
| CC(=O)CCC(=O)O | inactive |

These compounds were tested against human RAR-related Orphan Receptor gamma (RORg), RORC (gene 6097) (UniProt P51449) (assay: ATG_RORg_TRANS: Attagene TRANS-FACTORIAL HepG2 Assay for human RAR-related Orphan Receptor gamma (RORg) (AID 2283011)).
Sequence of human RAR-related Orphan Receptor gamma (RORg), RORC (gene 6097) (P51449 whole entry, looked up, the tested form may be a part): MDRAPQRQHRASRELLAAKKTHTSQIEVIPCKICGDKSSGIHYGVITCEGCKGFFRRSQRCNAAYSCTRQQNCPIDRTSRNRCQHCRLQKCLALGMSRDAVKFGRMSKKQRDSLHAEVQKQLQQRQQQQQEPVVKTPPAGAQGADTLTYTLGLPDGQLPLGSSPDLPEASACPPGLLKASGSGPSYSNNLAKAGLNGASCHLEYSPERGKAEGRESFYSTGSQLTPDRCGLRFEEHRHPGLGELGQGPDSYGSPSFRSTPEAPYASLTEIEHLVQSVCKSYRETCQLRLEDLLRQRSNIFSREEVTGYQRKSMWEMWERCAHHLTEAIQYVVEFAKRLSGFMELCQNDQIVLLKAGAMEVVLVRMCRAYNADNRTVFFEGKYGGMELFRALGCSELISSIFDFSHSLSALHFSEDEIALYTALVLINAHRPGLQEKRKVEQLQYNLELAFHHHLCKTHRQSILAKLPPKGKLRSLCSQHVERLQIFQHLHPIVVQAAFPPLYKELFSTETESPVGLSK
In short: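 HepG2 cells transiently transfected with GAL4-UAS reporter units and chimeric RORg-Gal4 construct; after 24 h chemical exposure, reporter mRNA measured by RT-PCR with fluorescent capillary electrophoresis, gain of signal fitted against DMSO.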

| Structure (SMILES) | outcome |
| --- | --- |
| Cc1ccccc1S | inactive |
| CC(C)OB(OC(C)C)OC(C)C | inactive |
| COC(=O)c1cccc(C(=O)OC)c1 | inactive |
| CCCC1CCOC(C)S1 (stereo unspecified) | inactive |
| CCCC1CCC(=O)CC1 | inactive |
| c1ccc2scnc2c1 | inactive |
| Nc1ccn([C@H]2CC[C@@H](CO)O2)c(=O)n1 | inactive |
| O=C(O)c1cc2ccccc2cc1O | inactive |
| C=CCOCC(O)CO (stereo unspecified) | inactive |
| CCC=C(C)C=O | inactive |
| N#CCCNCCC#N | inactive |
| CC/C=C\CCCCO | inactive |
| CCCC[N+](C)(CCCC)CCCC | inactive |
| C=CC(C)(CCC=C(C)C)OC(=O)CC (stereo unspecified) | inactive |
| NC(N)=S | inactive |
| CCCCCCC(O)CCOC(C)=O (stereo unspecified) | inactive |
| CC(C)N(c1ccccc1)C(C)C | inactive |
| Cc1ccc(C(C)(C)O)cc1 | inactive |
| CC(=O)CCC(=O)O | inactive |

The compounds below were run against Retinoic acid receptor RXR-alpha (Homo sapiens) (UniProt P19793) (assay: ATG_RXRa_TRANS: Attagene TRANS-FACTORIAL HepG2 Assay for human Retinoid X Receptor alpha (RXRa) (AID 2283012)).
Sequence of Retinoic acid receptor RXR-alpha (Homo sapiens) (P19793 whole entry, looked up, the tested form may be a part): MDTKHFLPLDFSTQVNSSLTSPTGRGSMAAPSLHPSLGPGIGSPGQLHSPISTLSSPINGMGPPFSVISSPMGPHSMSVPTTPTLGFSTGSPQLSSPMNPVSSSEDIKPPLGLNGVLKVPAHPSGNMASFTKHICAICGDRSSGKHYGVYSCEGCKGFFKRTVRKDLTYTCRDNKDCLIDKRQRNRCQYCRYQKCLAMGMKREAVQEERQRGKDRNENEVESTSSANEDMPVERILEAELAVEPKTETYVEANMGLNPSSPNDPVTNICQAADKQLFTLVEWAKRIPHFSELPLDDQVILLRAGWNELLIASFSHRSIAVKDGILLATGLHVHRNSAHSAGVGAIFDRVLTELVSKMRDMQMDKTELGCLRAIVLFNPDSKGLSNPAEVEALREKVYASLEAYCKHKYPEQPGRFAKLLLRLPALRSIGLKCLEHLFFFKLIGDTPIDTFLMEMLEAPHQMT
In short: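 Read-out: fluorescent reporter-transcript fragments quantified by capillary electrophoresis after RT-PCR. Transiently transfected HepG2 cells carrying GAL4-UAS reporters and NR-GAL4 chimeras were exposed to chemical for 24 h; activity scored as increase over DMSO.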

| Structure (SMILES) | outcome |
| --- | --- |
| CC(C)CCOC(=O)CC(C)C | inactive |
| CCCCCCCCCCCCN1CCOCC1 | inactive |
| CCCc1ccc(N)cc1 | inactive |
| CC(O)CN (stereo unspecified) | inactive |
| CCCC1CCOC(C)S1 (stereo unspecified) | inactive |
| CCCCC(CC)COCCO (stereo unspecified) | inactive |
| CC1=CCC(=C(C)C)CC1 | inactive |
| Nc1ccn([C@H]2CC[C@@H](CO)O2)c(=O)n1 | inactive |
| O=C(O)c1cc2ccccc2cc1O | inactive |
| C=CCOCC(O)CO (stereo unspecified) | inactive |
| CC1=CC(O)CC(C)(C)C1 (stereo unspecified) | inactive |
| CCOC(=O)CC1(C)OCC(C)O1 (stereo unspecified) | inactive |
| CCC=C(C)C=O | inactive |
| N#CCCNCCC#N | inactive |
| CC/C=C\CCCCO | inactive |
| O=C(O)c1ccco1 | inactive |
| CCCC[N+](C)(CCCC)CCCC | inactive |
| C=CC(C)(CCC=C(C)C)OC(=O)CC (stereo unspecified) | inactive |
| CCCCCCC(O)CCOC(C)=O (stereo unspecified) | inactive |
| C=COCC1CCC(COC=C)CC1 (stereo unspecified) | inactive |
| Cc1ccncc1 | inactive |
| CCC(C)COC(=O)CC(C)C (stereo unspecified) | inactive |
| CC1=CCC(C(C)C)=CC1 | inactive |
| Cc1ccc(C(C)(C)O)cc1 | inactive |
| CC(=O)CCC(=O)O | inactive |
